These compounds were tested on Perkinsus marinus PRA240 (assay: ATP content (proliferation) relative to DMSO control; higher = more parasite growth (less inhibition)). Settings: 20 µM; 4 days.
Experimental: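 Perkinsus marinus PRA240 trophozoites (2-5x10^6 cells/ml, 100 µl, 96-well) were exposed once to MMV Malaria Box compounds at 20 µM (0.1% DMSO) in triplicate. ATP content (ATPlite bioluminescence) was read at day 4 post-exposure and normalised to DMSO + cells control wells (100% activity). Compounds were identified by joining plate and well to the Malaria Box list.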

For `CCOC(=O)C1(Cc2ccccc2)CCN(Cc2cccc(OC)c2O)CC1`, which ATP content is on record?
The ATP content was 143%.

For `COc1ccc2nc(C)cc(Nc3cccc(O)c3)c2c1`, which ATP content is on record?
The ATP content was 109%.

Which ATP content does the source give for `CCOc1ccc(Nc2c3ccccc3nc3ccccc23)cc1` here?
Its ATP content is 159%.

How did the ATP content turn out when `O=c1nc(C=Cc2ccc(Cl)cc2)oc2ccccc12` was run?
The ATP content was 22.2%.

How did the ATP content turn out when `OC(CNC1CCCCC1)Cn1c2ccc(I)cc2c2cc(I)ccc21` (stereo not given) was run?
Its ATP content is 4.02%.

Which ATP content does the source give for `Cc1ccc(Cl)cc1N1CCN(CCCNC(=O)C2CCN(c3nc4ccccc4[nH]3)CC2)CC1` here?
The ATP content was 87.1%.

How did the ATP content turn out when `CCC(C)NCC(O)(c1ccc(Cl)cc1)c1ccc(Cl)cc1` (stereo not given) was run?
Its ATP content is 78.7%.

With `CCC(=O)Nc1nnc(Cc2ccc(OC)c(OC)c2)s1` as the compound, how does the ATP content read?
The ATP content was 103%.

How did the ATP content turn out when `c1ccc(C2=Nc3ccccc3N=C(c3ccccc3)c3ccccc32)cc1` was run?
The ATP content was 117%.

How did the ATP content turn out when `Cc1sc(NC(=O)c2ccco2)c(C(c2cccnc2)N2CCC(Cc3ccccc3)CC2)c1C` (stereo not given) was run?
The ATP content was 48.5%.

`COc1cccc(Cn2c(Oc3ccccc3)nc3c2c(=O)n(C)c(=O)n3C)c1` was tested. Which ATP content did it give?
The ATP content was 106%.

How did the ATP content turn out when `CC(C)(C)CC(C)(C)NCC(O)COc1ccc2c(c1)CCC2` (stereo not given) was run?
The ATP content was 114%.

Which ATP content does the source give for `O=C(NC(c1ccccc1)c1ccc2cccnc2c1O)c1ccccc1` (stereo not given) here?
The ATP content was 26.3%.

With `CCOC(=O)c1cnc2c(C)cccc2c1Nc1ccc(C(C)=O)cc1` as the compound, how does the ATP content read?
Its ATP content is 122%.

With `COc1cc2c(cc1OC)C1=NNC(=O)C1=NC(C)(C)C2` as the compound, how does the ATP content read?
The ATP content was 42.2%.

With `Cc1cc(NC(=O)c2ccc(-c3ccccc3)cc2)no1` as the compound, how does the ATP content read?
Its ATP content is 69.1%.

`Cc1ccnc(NC(c2cccc(OCc3ccccc3)c2)c2ccc3cccnc3c2O)c1` (stereo not given) was tested. Which ATP content did it give?
The ATP content was 57.2%.

With `O=C(NC1CCN(Cc2ccccc2)CC1)c1cc2nc(-c3ccc(Cl)s3)cc(C(F)(F)F)n2n1` as the compound, how does the ATP content read?
The ATP content was 118%.

With `Cc1cc(N(C)C)nc(Nc2ccc(NC(=O)Nc3ccccc3)cc2)n1` as the compound, how does the ATP content read?
Its ATP content is 85.9%.

Which ATP content does the source give for `CCn1c(SCC(=O)Nc2cc(C(F)(F)F)ccc2Cl)nc2ccccc2c1=O` here?
The ATP content was 102%.

For `O=C(Cc1ccccc1)NC(c1ccc(Cl)cc1)c1c(O)ccc2ccccc12` (stereo not given), which ATP content is on record?
The ATP content was 36%.

Which ATP content does the source give for `COc1cc(OC)cc(N2C(=O)N(Cc3ccc(C(C)(C)C)cc3)c3ccccc3S2(=O)=O)c1` here?
The ATP content was 130%.

With `CC(NCc1ccccc1)c1cc(Cl)ccc1O` (stereo not given) as the compound, how does the ATP content read?
Its ATP content is 85.9%.

How did the ATP content turn out when `COCCNCC(O)Cn1c2ccc(Cl)cc2c2cc(Cl)ccc21` (stereo not given) was run?
Its ATP content is 143%.

How did the ATP content turn out when `CCN(CC)c1cc(C)c2cc(NC(=O)c3cccc(OC)c3)ccc2n1` was run?
Its ATP content is 74%.

`O=C1c2ccccc2C2=Nc3ccccc3SC(c3cccc(F)c3)C12` (stereo not given) was tested. Which ATP content did it give?
Its ATP content is 36.8%.

`Nc1ccc(-c2nc3cc(Cc4ccc5[nH]c(-c6ccc(N)cc6)nc5c4)ccc3[nH]2)cc1` was tested. Which ATP content did it give?
The ATP content was 135%.

`CCCOCc1cc(CN2CCN(c3cccc(Cl)c3)CC2)c(O)c2ncccc12` was tested. Which ATP content did it give?
Its ATP content is 22.8%.

Which ATP content does the source give for `CN(C)CCNc1cc(-c2ccccc2)nc2ccccc12` here?
Its ATP content is 106%.

Which ATP content does the source give for `Oc1ccccc1CN1CCC2(CCCN(Cc3ccccc3F)C2)C1` (stereo not given) here?
Its ATP content is 70.1%.

With `COc1ccc(-c2nc(N3CCN(C(=O)C4CCCCC4)CC3)c3c4c(sc3n2)CCCC4)cc1` as the compound, how does the ATP content read?
Its ATP content is 69.7%.

Which ATP content does the source give for `CCOc1cc(Cl)c(C(C)NC(=O)c2ccccc2)cc1OCC` (stereo not given) here?
Its ATP content is 91.1%.

`O=C(Nc1ccc(N2CCN(Cc3ccccc3)CC2)cc1)c1cccs1` was tested. Which ATP content did it give?
Its ATP content is 86.8%.

`OC(CNCC1CCCO1)Cn1c2ccc(Cl)cc2c2cc(Cl)ccc21` (stereo not given) was tested. Which ATP content did it give?
Its ATP content is 142%.

With `COc1ccc(CNC2CCN(c3ccc(NC(=O)c4cccc(Cl)c4)cc3)CC2)cc1OC` as the compound, how does the ATP content read?
Its ATP content is 102%.

With `COc1ccc(C2c3ccc4ccccc4c3Oc3ncn(CCCN(C)C)c(=N)c32)cc1` (stereo not given) as the compound, how does the ATP content read?
Its ATP content is 202%.

With `CCCCOC(=O)c1ccc(Nc2cc(C)nc3ccc(OC)cc23)cc1` as the compound, how does the ATP content read?
Its ATP content is 93.9%.

How did the ATP content turn out when `COCCN(C(=O)Cc1cccs1)C(C(=O)NCc1ccc(OC)cc1)c1ccc(C(C)C)cc1` (stereo not given) was run?
The ATP content was 37.2%.

Which ATP content does the source give for `Cc1ccc2c(C)nc(Nc3nc(C)cc(-c4ccccc4)n3)nc2c1` here?
The ATP content was 93%.

`O=C(NC1CCN(Cc2ccccc2)CC1)c1cc(-c2ccncc2)nc2ccc(Cl)cc12` was tested. Which ATP content did it give?
Its ATP content is 172%.

Reference: the supplement of paper PMC4206467
